# Experimental data as given in publication PMC4336329 (PLoS ONE, 2015).
# Hit rate of the full screen: of about 310,000 compounds, about 14,000 (4.5%) showed an effect of 50% or more. The effect is printed as a negative number. The entries come from a sample that favours strong results as a whole.
# Molecular target: human ether-à-go-go-related gene (hERG) potassium channel (human, UniProt Q12809)
# Experiment: primary screen, population patch clamp on CHO cells stably expressing hERG; higher = less effect of the substance
# 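Note: peak tail current of the secondary pulse compared with the same well before compound.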
# Chain of human ether-à-go-go-related gene (hERG) potassium channel (Q12809 whole entry, looked up): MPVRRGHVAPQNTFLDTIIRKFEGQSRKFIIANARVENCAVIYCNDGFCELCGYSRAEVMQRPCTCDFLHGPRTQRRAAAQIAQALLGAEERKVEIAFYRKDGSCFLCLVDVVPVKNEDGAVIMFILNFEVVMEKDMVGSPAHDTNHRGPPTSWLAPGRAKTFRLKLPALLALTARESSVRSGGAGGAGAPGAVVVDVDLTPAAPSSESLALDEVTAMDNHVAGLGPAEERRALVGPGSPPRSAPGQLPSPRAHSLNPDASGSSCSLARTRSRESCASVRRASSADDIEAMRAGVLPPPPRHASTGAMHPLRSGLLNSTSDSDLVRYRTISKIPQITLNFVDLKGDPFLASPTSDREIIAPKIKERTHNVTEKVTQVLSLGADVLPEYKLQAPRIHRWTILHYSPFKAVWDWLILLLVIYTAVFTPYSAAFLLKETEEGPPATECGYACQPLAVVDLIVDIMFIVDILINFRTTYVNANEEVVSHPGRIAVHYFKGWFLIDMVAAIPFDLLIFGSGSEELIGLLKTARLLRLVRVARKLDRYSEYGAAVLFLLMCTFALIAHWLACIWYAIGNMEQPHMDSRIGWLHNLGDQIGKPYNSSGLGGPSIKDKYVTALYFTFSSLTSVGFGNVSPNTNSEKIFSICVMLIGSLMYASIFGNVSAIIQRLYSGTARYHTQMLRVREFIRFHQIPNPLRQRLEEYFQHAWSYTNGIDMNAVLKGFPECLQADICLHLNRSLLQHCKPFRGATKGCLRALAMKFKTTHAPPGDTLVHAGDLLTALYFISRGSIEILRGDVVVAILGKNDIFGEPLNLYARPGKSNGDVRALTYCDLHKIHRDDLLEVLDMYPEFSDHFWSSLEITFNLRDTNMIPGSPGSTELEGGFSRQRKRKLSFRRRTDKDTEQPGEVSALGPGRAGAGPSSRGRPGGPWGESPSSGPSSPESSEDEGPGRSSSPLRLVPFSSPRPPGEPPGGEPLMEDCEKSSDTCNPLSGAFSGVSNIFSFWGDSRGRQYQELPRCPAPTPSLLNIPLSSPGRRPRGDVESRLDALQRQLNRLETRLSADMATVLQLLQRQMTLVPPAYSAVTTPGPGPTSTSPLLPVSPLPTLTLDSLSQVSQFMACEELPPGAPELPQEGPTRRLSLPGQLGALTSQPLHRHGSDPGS
row,SMILES,"hERG current change (%, negative = inhibition) at 10uM"
1,O=C(Nc1ccc(S(=O)(=O)N2CCOCC2)cc1)c1ccc([N+](=O)[O-])o1,-28.8%
2,COc1ccc(N2C(=O)NC(=O)/C(=C/c3cccc(OC(=O)c4cccs4)c3)C2=O)cc1Cl,-2.57%
3,Cc1cc(Nc2ccc(Cl)cc2)n2nnnc2n1,7.83%
4,Cc1c(C)c2ccc(OC(C)C(=O)NCCc3c[nH]c4ccccc34)cc2oc1=O (centres unmarked),-2.3%
5,CCOc1ccc(OCc2ccc(C(=O)N(CC)CC)cc2)cc1,2.22%
6,O=C(CN1CCN(Cc2ccccc2Cl)CC1)N=Nc1c(O)[nH]c2ccccc12,-61.3%
7,CN(c1ccc(OCC(=O)OCC(=O)Nc2ccccc2)cc1)S(=O)(=O)c1ccc(F)cc1,-11.9%
8,O=C(CCc1nc2ccccc2c(=O)[nH]1)NNC(=O)COc1ccc(Br)cc1,6.48%
9,COc1ccccc1NC(=O)CCC(=O)O,23.4%
10,CCOc1ccc2nc(N3CCCC(C(=O)NCCCN4CCOCC4)C3)sc2c1 (centres unmarked),-19.6%
11,O=C(NC(CO)Cc1ccccc1)c1ccccc1 (centres unmarked),-10.5%
12,OCCOc1ccc(CN2CCCC(N3CCN(c4ccc(F)cc4)CC3)C2)cc1 (centres unmarked),-69.8%
13,CCn1cc(C(=O)NCC(OC)OC)c(=O)c2cc(S(=O)(=O)N(C)C3CCCCC3)ccc21,-44.2%
14,CC1CCc2c(sc(NC(=O)CCC(=O)O)c2C(=O)NC2CC2)C1 (centres unmarked),18.1%
15,Cc1ccc(NC(=O)c2sc(Cl)nc2-c2ccccc2)cc1,18.2%
16,O=C(Nc1ccccc1N1CCN(C(=O)c2ccccc2)CC1)c1ccc(Cl)cc1,-73.2%
17,O=C(Nc1ccc2c(c1)OCO2)c1ccc(CN2CCOCC2)cc1,10.1%
18,COc1ccc(O)c(CN2CCCC(N3CCN(c4ccc(F)cc4)CC3)C2)c1 (centres unmarked),-59.7%
19,O=C(CN1CCN(c2ccc(F)cc2)CC1)Nc1ccc(S(=O)(=O)N2CCOCC2)cc1,0.845%
20,COC(=O)c1cc(Br)c(=O)n(-c2ccc(OC)cc2)c1,-0.31%
21,Cc1cc(N(C)C)c(C#N)c(N2CCCCC2)n1,-4.92%
22,CCn1c(=O)c2ccccc2n(Cc2cccc([N+](=O)[O-])c2)c1=O,15.3%
23,Cc1ccc(C(=O)NCc2ccco2)cc1S(=O)(=O)N1CCCCC1,-18.6%
